# Test results: PubChem BioAssay (NCI)
# Compounds without any hit were thinned out: in the full panel of roughly 83,000, 20% have a hit.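 Method: cells in 96-well plates; compound added at one concentration; 48 h incubation; percent growth measured; values under 10 scored active.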 A number with no mark means an inactive call. Calls of active or inactive are those of the source.
# Test system: HL-60(TB) leukemia
# Assay: NCI-60 one-dose screen, 48 h (100 = growth as untreated, 0 = no growth, -100 = all killed)
# Conditions: 10 µM unless noted
row,Compound,growth
1,CCOC(=O)c1cc(C)n(-c2ccc(C(=O)O)cc2)c1C,86.2%
2,COC12C=C/C(=C(/C(=O)OCc3cncnc3)C(=O)CCCCCCCCC3(OC)C=C/C(=C(/C(=O)OCc4cncnc4)C(=O)CCCCCCCC1)O3)O2,-27.4% (active)
3,COC1=CC(c2ccc[nH]2)=N/C1=C\c1[nH]c(C)c(C(=O)CCC(=O)Oc2ccc3c(c2)CCC2C3CC[C@]3(C)C(=O)CC[C@@H]23)c1C (stereo partly drawn),79.8%
4,O=C(C[Si](CC(=O)c1cccc(C(F)(F)F)c1)CC(=O)c1cccc(C(F)(F)F)c1)c1cccc(C(F)(F)F)c1,-40.8% (active)
5,CC12OC(CC(O)C1O)n1c3ccccc3c3c4c(c5c6ccccc6n2c5c31)C(=O)N(CCN1CCOCC1)C4=O (stereo not drawn),7.54% (active)
6,O=C1Nc2cc(-c3ccc(NC(=O)C4CC4)cc3)ccc2/C1=C/c1ccc[nH]1,100%
7,CCOc1cc(Cl)c(C(C)NC(=O)c2cccc(OC)c2)cc1OCC (stereo not drawn),-32.8% (active)
8,CCC1CCc2nc3sc(C(=O)Nc4cccc(C)c4)c(N)c3cc2C1 (stereo not drawn),55.7%
9,CN1CCN(c2ccc(NC(=O)c3cncnc3Nc3ccc4c(ccn4Cc4cccc(F)c4)c3)cc2)CC1,-54.3% (active)
10,CCc1ccc(CCN2C(=O)c3ccccc3C2=O)nc1,120%
11,Cc1[nH]c2ccccc2c1/C=N/Nc1ncnc2sc3c(c12)CCN(CC(=O)OC(C)(C)C)C3,12.5%
12,NC(N)=Nc1nc2ccccc2n2c1nc1ccccc12,37.7%
13,C=CCc1cc(C)ccc1NC(C(=O)NCC(=O)OC)c1ccccc1 (stereo not drawn),103%
